The test system of assay [1] is Human papillomavirus type 1a protein E7 (residues 44-93). In words: small molecules binding HPV E7 44-93 – biochemical, small-molecule microarray, residues 44-93, 635 nm fluorescence, primary screen (AID 1108).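 Note: E7 fragment applied at 1 µg/mL in TBST for 1 h at 4 C; score combines spot fluorescence with its signal to noise ratio.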 The conditions noted are these: fluorescence 635 nm, higher = more signal.
A short description of assay [2]: hepatitis C replication reporter changes, two-sided – Huh7 cells, luciferase reporter, HCV replication inhibitor project, primary screen (AID 1109).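 Note: huh7 hepatoma cells harbouring a luciferase neomycin HCV replicon reporter; luciferase luminescence as measure of HCV replicon replication; test concentration not given here.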 The conditions noted are these: Huh7 HCV replicon luciferase reporter, 48 h; higher = more signal. (In general: A reporter such as luciferase makes a cellular process visible.)
For assay [3], the target named is Left-right determination factor 2 (Homo sapiens) (UniProt O00292). In words: small molecules binding LEFTY2 protein – biochemical, small-molecule microarray, 635 nm fluorescence scan, primary screen (AID 1110). The conditions noted are these: higher = more signal.
In assay [4] the target is Calmodulin-1 (Homo sapiens) (UniProt P0DP23). Kind of assay: small molecules binding calmodulin-1 with EGTA – biochemical, small-molecule microarray, Cy5-labelled CALM1, profiling panel (AID 1111).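 Note: labelled calmodulin applied in Tris saline Tween buffer holding calcium plus EGTA and DTT.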 The conditions noted are these: Cy5-CALM1 binding fluorescence, higher = more signal.
Assay [5] shares this target. In words: small molecules binding Ca-loaded calmodulin-1 – biochemical, small-molecule microarray, Cy5-labelled CALM1, plus calcium, artefact control for SMM control-protein annotation, profiling panel (AID 1112).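 Note: score merges spot fluorescence with signal to noise from triplicate slides.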 The conditions noted are these: Cy5-CALM1 binding fluorescence, higher = more signal.
A short description of assay [6]: probe aWnt5a binding to arrayed compounds – biochemical, biotinylated probe, 635/667 nm fluorescence, primary screen (AID 1113).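 Note: score merges 667 nm fluorescence intensity with signal-to-noise per printed feature.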 The conditions noted are these: small-molecule microarray, higher = more signal.
Assay [7] is described as follows: probe aShh binding to arrayed compounds – biochemical, biotinylated probe, 635/667 nm fluorescence, primary screen (AID 1114).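 Note: probe is biotin-labelled aShh protein from a stem cell growth factor screen; measures binding of labelled protein to compounds printed on the slide; score merges feature fluorescence at 667 nm with signal-to-noise.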 The conditions noted are these: small-molecule microarray, higher = more signal.
A short description of assay [8]: probe aNog binding to arrayed compounds – biochemical, biotinylated probe, 635/667 nm fluorescence, primary screen (AID 1115).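 Note: probe is biotinylated aNog protein used at 0.15 µg/mL for 1 h at 4 C; z-score combines 667 nm fluorescence of each spot with its signal to noise.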 The conditions noted are these: small-molecule microarray, higher = more signal.
Assay [9] deals with Torsin-1A-interacting protein 1 (Homo sapiens) (UniProt Q5JTV8). In words: compound microarray binding of lysate hLAP1 – cell lysate, small-molecule microarray, COS7 lysate, 635/667 nm fluorescence, primary screen (AID 1116). The conditions noted are these: 635 nm fluorescence, higher = more signal.
The target in assay [10] is Alpha-bungarotoxin (Bungarus multicinctus) (UniProt P60615). Kind of assay: compounds binding labelled alpha-BTX control protein – biochemical, small-molecule microarray, Alexa647 label, 635/667 nm fluorescence, artefact control for SMM control protein annotation, profiling panel (AID 1117). The conditions noted are these: alpha-BTX-A647 binding fluorescence, higher = more signal.

Another assay addresses Albumin (Bos taurus) (UniProt P02769). In words: compounds binding labelled BSA control protein – biochemical, small-molecule microarray, Alexa647 label, 635/667 nm fluorescence, artefact control for SMM control protein annotation, profiling panel (AID 1118).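 Note: score merges 667 nm emission intensity and signal-to-noise per printed compound spot.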 The conditions noted are these: BSA-A647 binding, fluorescence 635 nm, higher = more signal.
Assay [11] is described as follows: probe aXIP binding to arrayed compounds – biochemical, NeuroSMM set, 635/667 nm fluorescence, primary screen (AID 1119).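 Note: probe is the protein aXip251-270 applied at 1 µg/mL to compound-printed slides; binding of probe to printed compounds measured as 667 nm fluorescence plus signal to noise.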 The conditions noted are these: small-molecule microarray, higher = more signal, called active from +8 up or from −8 down.
The nature of assay [12]: probe aNOTCH3 binding on compound microarray – biochemical, small-molecule microarray, 635/667 nm fluorescence, primary screen (AID 1120).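 Note: probe is a biotin-tagged antibody raised against NOTCH3 rather than NOTCH3 protein; score merges spot fluorescence near 667 nm with spot signal to noise.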 The conditions noted are these: higher = more signal.
The nature of assay [13]: probe aNOTCH2 binding on compound microarray – biochemical, small-molecule microarray, 635/667 nm fluorescence, primary screen (AID 1121).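 Note: score merges feature fluorescence read at 667 nm with its signal to noise.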 The conditions noted are these: higher = more signal.
Assay [14] addresses Carbonic anhydrase 2 (Homo sapiens) (UniProt P00918). In words: compounds binding carbonic anhydrase 2 – biochemical, small-molecule microarray, Alexa647-labelled CAII, profiling panel (AID 1122). The conditions noted are these: CAII-A647 binding fluorescence, higher = more signal.
The nature of assay [15]: COS7 lysate on small-molecule microarray, probe aHis, 635 nm (AID 1123).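 Note: z-score combines 667nm fluorescence intensity with signal-to-noise per printed compound spot.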 The conditions noted are these: COS7 cell lysate, fluorescence, higher = more signal.
Assay [16] is described as follows: probe aLAP1 signal on lysate-treated microarray – cell lysate, small-molecule microarray, COS7 lysate, primary screen (AID 1124).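 Note: lysate comes from COS7 cells expressing LAP1 and is applied at 0.3 µg/mL; score merges spot fluorescence near 667 nm with signal-to-noise over triplicate slides.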 The conditions noted are these: probe aLAP1, fluorescence, higher = more signal.
The next assay has as its system Sam68 (KHDRBS1). In words: compounds binding KHDRBS1 protein – biochemical, small-molecule microarray, 635 nm fluorescence, primary screen (AID 1125).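 Note: score merges 667 nm channel intensity with signal to noise over triplicate slides.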 The conditions noted are these: higher = more signal.
Assay [17] relates to Chordin-like protein 2 (CHRDL2). Kind of assay: compounds binding chordin-like 2 – biochemical, small-molecule microarray, 635 nm fluorescence, primary screen (AID 1126).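 Note: printed compound slides probed with Chrdl2 protein at 4 µg/mL for 1 h at 4 C; score merges 667 nm emission intensity with signal to noise over three replicate slides.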 The conditions noted are these: fluorescence 635 nm, higher = more signal.
Assay [18] concerns the target Concanavalin-A (Canavalia ensiformis) (UniProt P02866). In words: compounds binding concanavalin A lectin – biochemical, small-molecule microarray, Alexa647 label, 635 nm, artefact control for SMM control protein annotation, primary screen (AID 1127).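 Note: z combines 667 nm emission intensity with signal-to-noise across three replicate slides.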 The conditions noted are these: ConA-A647 binding fluorescence, higher = more signal.

For 6 molecules, composite z-score, z-score and composite Z-score results are on record in PubChem BioAssay.

The source made the active and inactive calls.

Sequence of Albumin (Bos taurus) (P02769 whole entry, looked up): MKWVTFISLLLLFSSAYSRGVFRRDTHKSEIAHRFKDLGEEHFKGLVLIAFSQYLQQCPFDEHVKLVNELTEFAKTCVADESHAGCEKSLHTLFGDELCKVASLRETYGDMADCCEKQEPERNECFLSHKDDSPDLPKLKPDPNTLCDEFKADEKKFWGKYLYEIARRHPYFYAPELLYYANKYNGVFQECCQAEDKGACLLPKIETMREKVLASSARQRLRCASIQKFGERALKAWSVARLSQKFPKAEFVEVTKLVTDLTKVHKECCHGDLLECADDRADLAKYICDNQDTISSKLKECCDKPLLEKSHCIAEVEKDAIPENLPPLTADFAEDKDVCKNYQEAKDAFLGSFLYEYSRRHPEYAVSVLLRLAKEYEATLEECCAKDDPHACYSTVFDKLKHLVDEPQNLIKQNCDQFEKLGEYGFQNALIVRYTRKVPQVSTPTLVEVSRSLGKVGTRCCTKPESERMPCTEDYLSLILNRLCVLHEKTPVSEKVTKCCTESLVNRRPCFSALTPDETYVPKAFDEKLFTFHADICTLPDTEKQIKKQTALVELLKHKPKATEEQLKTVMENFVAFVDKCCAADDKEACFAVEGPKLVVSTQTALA
Sequence of Concanavalin-A (Canavalia ensiformis) (P02866 whole entry, looked up): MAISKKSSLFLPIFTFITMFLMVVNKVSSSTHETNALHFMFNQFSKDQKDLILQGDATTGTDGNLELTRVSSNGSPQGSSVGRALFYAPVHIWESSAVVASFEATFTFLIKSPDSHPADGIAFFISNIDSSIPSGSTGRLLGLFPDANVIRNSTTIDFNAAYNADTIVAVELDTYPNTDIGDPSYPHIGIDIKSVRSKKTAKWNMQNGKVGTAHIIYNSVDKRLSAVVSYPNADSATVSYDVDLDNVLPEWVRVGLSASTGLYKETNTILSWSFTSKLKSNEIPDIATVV
Sequence of Left-right determination factor 2 (Homo sapiens) (O00292 whole entry, looked up): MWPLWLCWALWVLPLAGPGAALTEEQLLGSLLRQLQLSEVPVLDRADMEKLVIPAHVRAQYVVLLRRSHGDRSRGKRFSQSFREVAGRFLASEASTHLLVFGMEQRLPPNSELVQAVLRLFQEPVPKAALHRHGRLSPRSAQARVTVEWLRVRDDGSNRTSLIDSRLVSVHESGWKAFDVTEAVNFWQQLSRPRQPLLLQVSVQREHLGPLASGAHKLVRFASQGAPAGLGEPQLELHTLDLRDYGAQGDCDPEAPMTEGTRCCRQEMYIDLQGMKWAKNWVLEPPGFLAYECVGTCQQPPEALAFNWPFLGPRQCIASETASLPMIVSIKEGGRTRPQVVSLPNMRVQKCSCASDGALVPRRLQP
Sequence of Alpha-bungarotoxin (Bungarus multicinctus) (P60615 whole entry, looked up): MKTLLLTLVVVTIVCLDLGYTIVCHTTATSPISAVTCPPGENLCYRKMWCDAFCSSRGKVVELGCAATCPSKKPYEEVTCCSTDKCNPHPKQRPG
Sequence of Torsin-1A-interacting protein 1 (Homo sapiens) (Q5JTV8 whole entry, looked up): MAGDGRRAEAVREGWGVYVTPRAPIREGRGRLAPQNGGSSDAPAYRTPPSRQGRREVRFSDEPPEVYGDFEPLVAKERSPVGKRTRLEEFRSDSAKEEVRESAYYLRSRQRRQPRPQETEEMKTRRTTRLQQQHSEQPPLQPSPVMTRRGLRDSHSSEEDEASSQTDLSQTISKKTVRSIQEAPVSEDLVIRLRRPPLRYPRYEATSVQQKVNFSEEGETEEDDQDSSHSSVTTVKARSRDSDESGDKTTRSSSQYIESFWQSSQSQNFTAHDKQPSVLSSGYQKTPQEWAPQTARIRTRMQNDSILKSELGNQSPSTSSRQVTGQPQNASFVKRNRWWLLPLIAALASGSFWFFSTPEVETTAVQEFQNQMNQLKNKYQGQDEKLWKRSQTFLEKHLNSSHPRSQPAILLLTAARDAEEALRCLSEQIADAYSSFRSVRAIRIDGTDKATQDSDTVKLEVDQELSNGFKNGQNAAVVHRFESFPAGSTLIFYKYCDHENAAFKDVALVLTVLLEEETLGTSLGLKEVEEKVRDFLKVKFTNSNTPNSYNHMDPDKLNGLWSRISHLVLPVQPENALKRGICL

For `C=CCNC(=O)[C@@H]1[C@H]2C(=O)O[C@H](c3ccccc3)[C@H](c3ccccc3)N2[C@H](c2ccc(OCCO)cc2)[C@@]12C(=O)Nc1ccc(C#CCCO)cc12`, the composite z-score in [1] was 1.32; in [3] it was 1.28; in [4], 1.44; in assay [5], -0.0758; in [6] it was 0.452; in assay [7], 2.63. The composite z-score in assay [8] is 2.4; in assay [9] it was 2.12; in [10], 1.68; with Albumin (Bos taurus), 0.495; in assay [12], 0.999; in assay [13], 0.403. Moreover, the composite z-score in [14] stood at 0.659; in assay [15] it was 2.62; in [16], 0.906; in the assay with Sam68 (KHDRBS1) it was 1.29; in assay [17], 1.15; in [18], 1.15. The molecule further had a z-score in assay [2] of -1.36. Further, in assay [11], the composite Z-score is 0.858 (inactive).
With `CC(C)(C)OC(=O)CC[C@@]1(C(N)=O)N=C(c2ccc(OCCCO)cc2)O[C@@H]1c1ccccc1`, the composite z-score in [1] was 1.38; in [3] it was -0.289; in [4], 0.31; in assay [5] it was -0.216; in [6], -0.0512; in assay [7] it was -0.419. The composite z-score was -0.534 in [8]; 1.2 in assay [9]; 0.646 in [10]; 0.604 in the assay with Albumin (Bos taurus); 0.3 in assay [12]; 0.011 in assay [13]. Moreover, the composite z-score in assay [14] was 0.758; in assay [15] it was 2.99; in assay [16], 0.26; in the assay on Sam68 (KHDRBS1), 1.3; in assay [17], -0.796; in assay [18], 0.722. For the same molecule, in [2], the z-score is 0.14. In assay [11], the composite Z-score was -0.327 (inactive).
On to `CC1CC/C=C\[C@H]2OC34C=CCN(c5ccc(Cl)cc5)C(=O)[C@H]3N(CCO)C(=O)[C@]4(C)C2C(=O)O1` (stereo not given in full), for which the composite z-score in assay [1] is -1.01; in [3], -1.1; in [4], -0.795; in [5], -0.633; in [6], -0.124; in [7], -0.367. The composite z-score is -0.342 in [8]; -0.485 in [9]; -0.445 in assay [10]; -0.0427 with Albumin (Bos taurus); -0.152 in assay [12]; -0.149 in assay [13]. Further, the composite z-score was 0.902 in assay [14]; -0.507 in [15]; 0.627 in [16]; 0.409 with Sam68 (KHDRBS1); -0.961 in [17]; -0.206 in [18]. The z-score in assay [2] is -1.35. Also, the composite Z-score in assay [11] was -0.0662 (inactive).
As to `COC(=O)C=C(CC(O)c1cccc(Cl)c1)OC` (stereo not given), the composite z-score is -0.734 in [1]; -0.17 in [3]; 1.27 in assay [4]; 1.01 in [5]; 0.23 in assay [6]; 0.506 in assay [7]. Besides, the composite z-score in assay [8] was determined as 1.93; in assay [9], 1.99; in assay [10], 1.51; with Albumin (Bos taurus), 1.04; in assay [12], 0.936; in [13] it was 0.436. Besides, the composite z-score in assay [14] is 0.811; in assay [15], 0.461; in [16], 1.02; with Sam68 (KHDRBS1) it was 0.0579; in [17], 0.091; in [18] it was -0.115. The same molecule registered a z-score in [2] of -0.923. Further, the composite Z-score in assay [11] was 1.22 (inactive).
For `[N-]=[N+]=NCc1ccccc1[C@@H]1OC(c2ccc(OCCCO)cc2)=N[C@]1(Cc1ccccc1N=[N+]=[N-])C(=O)N1CCOCC1`, the composite z-score in assay [1] came out at 0.841; in assay [3], 0.404; in assay [4] it was 1.97; in [5], 0.995; in assay [6], 0.334; in assay [7], 0.686. For the same molecule, the composite z-score stood at 2.35 in [8]; 1.44 in [9]; 1.82 in assay [10]; 0.809 with Albumin (Bos taurus); 0.387 in [12]; 0.408 in assay [13]. In addition, the composite z-score is 0.765 in assay [14]; 2.9 in [15]; 0.493 in [16]; 1.29 in the assay with Sam68 (KHDRBS1); -0.119 in assay [17]; 1.21 in [18]. Also, in assay [2], the z-score was -1.56. Moreover, in assay [11], the composite Z-score was 0.105 (inactive).
For `COc1cc2c(cc1OC)CN(C(=O)[C@H]1[C@@H]3C(=O)O[C@@H](c4ccccc4)[C@@H](c4ccccc4)N3[C@@H](c3ccc(O)cc3)[C@]13C(=O)Nc1ccc(C#CC4=CCCCC4)cc13)CC2`, the composite z-score in assay [1] was 0.282; in [3], 1.07; in [4], 1.61; in [5], 0.0648; in assay [6], 0.133; in [7], -0.0146. Moreover, the composite z-score in assay [8] was -0.315; in assay [9] it was 0.885; in assay [10], 1.67; with Albumin (Bos taurus), 0.672; in [12], 0.533; in [13] it was -0.0411. Moreover, the composite z-score is 0.561 in assay [14]; 1.74 in assay [15]; 0.969 in assay [16]; 1.31 with Sam68 (KHDRBS1); 0.575 in assay [17]; 1.14 in [18]. In addition, the z-score in assay [2] is -1.67. The composite Z-score in assay [11] was 0.721 (inactive).
